Pf Dd2 inh: qHTS Primary assay for Inhibitors of Plasmodium falciparum Dd2 growth in vitro; 120,000 tested, 4.3% active; AID 1347417, 2020; Potency, µM (highest dose often 28.9 µM), for the others: at the highest dose activity, negative = inhibition, hits mostly inhibitors; P. falciparum Dd2 growth, SYBR Green, 72 h; active means well fitted inhibition curve with a large enough effect;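 further: plate controls were DMSO vehicle for no effect and reference drug for full effect; nearly all actives have a fitted effect of over 65% in size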
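Readout: SYBR Green fluorescence, 485 nm excitation, 535 nm emission, after ~16 h lysis at 37C. Before that, Dd2-infected red cells (2.5% hematocrit) grew 72 h with compound, 29 uM top final concentration.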
The depositor's hits bear a star; i = inactive; [ ] = remark or other dose. The entries come from a sample that favours hits as a whole. Potency means the concentration at half of the fitted maximal effect.

SMILES	Pf Dd2 inh
CN(CC1CCOCC1)C(=O)Nc1cc(F)cc(F)c1	-21%
COc1ccc(-c2noc([C@@H]3CCCN3C(=O)c3ccc(OC)c(F)c3)n2)cc1	i
COc1ncc(-c2ccc3ncn(-c4ccc(F)cc4F)c(=O)c3n2)cn1	-18%[44.1 µM]
O=C(O)CCCC(=O)N1Cc2ccccc2CC2(CCCCN2CC2CCCC2)C1 (stereo not given)	7%
COc1ccc(-c2cc([C@H]3CN4CC[C@H]3C[C@@H]4CNS(=O)(=O)c3ccc(Cl)cc3)n(C)n2)cc1OC	0.63µM*
Cc1ccc(C(=O)N2CCCCCCNC(=O)[C@@H]3CCCC[C@@H]32)s1	i
CN1C(=O)C2(CCN(C(=O)c3ccnn3C)CC2)c2ccccc21	46%
CCCCN1CCc2nc(N3CCN(C)CC3)ncc2C1	3%
Cn1ncc(CN2CC[C@@H]3[C@@H](CCC(=O)N3CCCN)C2)c1C1CC1	-17%
COc1ccc(Cl)cc1S(=O)(=O)N1CCC(n2cnnc2C)CC1	-26%
Cc1ccc(OCCSc2nnc(-c3cccs3)o2)cc1Cl	80%
c1ccc(C2CNC2)nc1	-2%[76.6 µM]
CCOc1ccc(C(=O)Nc2ccc(-n3nncc3-c3ccc(OC)cc3)cc2)cc1	92%
C=CCN1CC(C(=O)N2CCn3cncc3C2)CCC1=O (stereo not given)	-10%
O=C(c1ccc(F)c(F)c1)N1CCC2(CC1)N=C(c1cccc(Br)c1)NO2	i
O=C(NCC1CCCN(C(=O)N2CCCC2)C1)c1ccc(-c2ccccc2)cc1 (stereo not given)	-11%
C=CCn1cc(CN(Cc2ccco2)Cc2cccs2)c(C)n1	-20%
CC(=O)NC1CC2(CCN(C(=O)Cc3cnc[nH]3)CC2)c2ccccc21 (stereo not given)	0%
O=C(Cc1ccsc1)Nc1cccc(-c2nnc3n2CCCC3)c1	8.9µM*
COC(=O)c1cccc(NC(=S)N[C@H]2CO[C@H]3[C@@H]2OC[C@@H]3n2nnnc2Oc2cccc(N3CCOCC3)c2)c1	-7%
Cn1ncc(N2CCC(CNC(=O)c3ccn(C(C)(C)C)c3)C2)cc1=O (stereo not given)	-13%
COc1ccc(-c2noc(CN3CCN(c4ccccc4OC)CC3)n2)cc1OC	11%
Cc1nc(-c2ccccc2Br)cc([C@H]2CN3CC[C@H]2C[C@@H]3CNC(=O)c2ccco2)n1	-6%
CC1=C(C(=O)Nc2ccccc2)C(c2ccc(F)cc2)n2nc(SCc3cc(C)ccc3C)nc2N1 (stereo not given)	115%
Cn1cc(-c2cnc3[nH]cc(CC(=O)Nc4cccc(F)c4)c3c2)cn1	6.3µM*
SMILES	Pf Dd2 inh
Cc1cn2cc(CNC(=O)c3ccc(CN4CCCN(C)CC4)[nH]c3=O)nc2s1	-16%
COc1ncccc1-c1ccc2onc(C)c2n1	18%[44.1 µM]
CCOC(=O)c1cc(-c2ccccc2)n(CCC(=O)NCCc2cccc(C)c2)c1C	-3%
CCc1nc2c(c(-c3ccc(Cl)cc3)n1)CCN(Cc1cc(C)on1)CC2	i
CS(=O)(=O)N1C[C@H]2CCN(Cc3ccccc3F)C[C@H]21	-12%
Cc1cc(C(=O)NC2CCCc3c2[nH]c2c(Cl)cccc32)c2c(C)noc2n1 (stereo not given)	i
O=C(CCC1CCN(C(=O)c2ccccc2Cl)CC1)NC1CCS(=O)(=O)C1 (stereo not given)	-8%
COC[C@H]1C[C@@H](NC(=O)CC(C)(C)C)[C@H](O)[C@@H]1O	19%[44.1 µM]
CC(C)Cc1cc(C(=O)N2CCc3[nH]nc(-c4ccccc4)c3C2)nc(=O)[nH]1	-12%
CCC1=C(C(=O)OC)C(c2ccccc2)N2C(CC(=O)NCCCN3CCCC3=O)=CSC2=N1 (stereo not given)	i
COc1ccc(-c2nc3c(c(SCC(=O)Nc4cccc(O)c4)n2)Cc2c(CO)cnc(C)c2O3)cc1	5.6µM*
COc1ccc(-c2ccnc(N[C@H]3CO[C@H]4[C@@H]3OC[C@H]4OC(=O)Nc3ccc(C(C)=O)cc3)n2)cc1	5.6µM*
O=C(NC1CCCCC1)c1cc2c(s1)CCN(C(=O)c1ccc(F)cc1)C2	i
O=C(c1ccc2c(c1)N(Cc1ccccc1F)C(=O)c1ccccc1S2(=O)=O)N1CCCCCC1	i
CN(C)c1nc2c(c(=O)[nH]1)CCN(Cc1cccc(C(F)(F)F)c1)CC2	-14%[5.79 µM]
Cc1oc(-c2ccccc2Cl)nc1CN1C(=O)CN=C(c2ccccc2)c2cc(Cl)ccc21	-12%
COCc1cc(C)nc2c1C(=O)NC(c1ccc(Br)cc1)N2Cc1ccccc1 (stereo not given)	10µM*
COc1cccc(-c2nc3cc4c(cc3cc2CN2CCOCC2)OCO4)c1OC	-30%
COc1ccc(-c2noc(-c3ncn4c3COC(c3ccc(F)cc3)C4)n2)cc1OC (stereo not given)	8.9µM*
CCCC(=O)N1CC2(CCCN2CC2CC2)Cc2ccccc21 (stereo not given)	8.9µM*
O=C(CSc1nc2c([nH]c3ccccc32)c(=O)n1-c1ccc(F)cc1)Nc1ccc2c(c1)OCO2	11µM*
Fc1ccccc1CN1CCNc2cc(Nc3ccccc3)ncc2C1	-28%[44.1 µM]
CS(=O)(=O)N1CCC(OC2CCN(C(=O)NCc3ccccc3)CC2)CC1	35%
CC(C)N1CCC(CCN2C(=O)[C@H]3CNC[C@H]3C2=O)CC1	i
CCOCCn1c(=O)[nH]c2cc(C(=O)N(C)Cc3ccncc3C)ccc21	12%
SMILES	Pf Dd2 inh
Cc1c(C(=O)OC2CCC(C)CC2)[nH]c2c1C(=O)CC(c1ccccc1Cl)C2 (stereo not given)	-27%
COCCCNC(=O)C1c2ccccc2C(=O)N(CC(C)C)C12CCCCC2 (stereo not given)	-8%
CS(=O)(=O)N1CC[C@H](C(=O)NNC(=O)Cc2ccccc2)C1	-5%[44.1 µM]
Cn1nc(-c2ccc3ccccc3c2)cc1[C@H]1CN2CC[C@H]1C[C@@H]2CNC(=O)NCc1ccccc1	7.9µM*
O=C([C@@H]1C[C@H](F)CN1C(=O)c1cccc(F)c1)N1CCOCC1	6%
CN(Cc1cnn(C)c1)C(=O)C1C2C(=O)N(Cc3ccc(F)cc3)C[C@@]23C=C[C@@H]1O3 (stereo not given in full)	-3%
CCCN(CC1CCOC1)S(=O)(=O)c1ccc2c(c1)OCCO2 (stereo not given)	20%[5.79 µM]
COc1ccc(CNC(=O)[C@@]23CCCC[C@H]2N(C)C(=O)CC3)cc1	-17%
O=C(NC[C@H]1O[C@@H](CC(=O)N2CCN(c3ccccn3)CC2)[C@H](O)[C@@H]1O)c1ccco1	-16%[44.1 µM]
COc1ccc(CN2CCNc3cc(Nc4ccccc4)ncc3C2)cc1O	i
CC(=O)c1ccc(NC(=O)N[C@@H]2C=C(C(=O)N[C@H](C)C(N)=O)C[C@@H](O)[C@@H]2O)cc1	-1%[44.1 µM]
Cc1oc2ccc(O)c(CN3CCN(Cc4ccccc4)CC3)c2c1C(=O)Nc1cccc(Cl)c1C	0.56µM*
COCc1nc(C2CCCN(C(=O)c3ccccc3OC)C2)no1 (stereo not given)	26%
COc1ccc(F)c(CN2CCCC(O)(CN3CCC(C(C)C)CC3)C2=O)c1 (stereo not given)	-10%
COC(=O)[C@@H]1Cc2nc[nH]c2CN1Cc1cc2ccccc2o1	-20%[44.1 µM]

Bioassay records deposited in PubChem by National Center for Advancing Translational Sciences (NCATS).
